Assay [1] can be described thus: ATG_E_Box_CIS: Attagene CIS-FACTORIAL HepG2 Assay for human Enhancer Box (E-box) (AID 2282936). The note with it: HepG2 E-box cis-reporter transcription, actives raise or lower the signal. In a few lines:
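In this cell-based setup, HepG2 cells bearing transfected promoter-driven reporter units were exposed to chemicals for 24 h; reporter transcripts were amplified, 6-FAM-labelled, cut with HpaI and sized by capillary electrophoresis.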

The nature of assay [2]: ATG_M_61_CIS: Attagene CIS-FACTORIAL HepG2 Assay for M61 Transcription Factor (Internal Marker) (AID 2282937). The note with it: HepG2 Attagene CIS-FACTORIAL M61 internal marker reporter; actives raise or lower the signal. In a few lines: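 Fluorescence from labelled cDNA fragments, separated by capillary electrophoresis, quantifies reporter induction. HepG2 cells bearing transiently transfected cis-promoter MRTUs were incubated with test chemical for 24 h; DMSO defined baseline for gain/loss fitting.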

The nature of assay [3]: ATG_EGR_CIS: Attagene CIS-FACTORIAL HepG2 Assay for human Early Growth Response 1 (EGR1) (AID 2282938). The note with it: HepG2 Attagene CIS-FACTORIAL EGR reporter mRNA; actives raise or lower the signal. The essentials: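 Cell-based multiplex transcription assay: HepG2 carrying transfected cis-element reporter units, 24 h chemical treatment. Fluorescence from capillary electrophoresis of RT-PCR products gives mRNA levels; fitting is bidirectional relative to DMSO.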

The nature of assay [4]: ATG_M_19_CIS: Attagene CIS-FACTORIAL HepG2 Assay for M19 Transcription Factor (Internal Marker) (AID 2282939). The note with it: HepG2 Attagene CIS-FACTORIAL M19 internal marker reporter; actives raise or lower the signal. The essentials:
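HepG2, MRTU transient transfection, 24 h dosing. Total RNA → RT-PCR → 6-FAM primer extension → HpaI digest → CE fluorescence. Bidirectional curve fit, DMSO negative control.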

Assay [5] in a line: ATG_Ets_CIS: Attagene CIS-FACTORIAL HepG2 Assay for human Erythroblast Transformation Specific (ETS) (AID 2282941). The settings on record: HepG2 ETS cis-reporter transcription, actives raise or lower the signal. In a few lines: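 Multiplexed reporter transcript profiling: HepG2, 24 h treatment, total RNA to cDNA, PCR, 6-FAM labelling, HpaI cut, capillary electrophoresis. Gain- or loss-of-signal fitted against DMSO.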

Assay [6] deals with Hepatocyte nuclear factor 3-beta (Homo sapiens) (UniProt Q9Y261). Briefly: ATG_FoxA2_CIS: Attagene CIS-FACTORIAL HepG2 Assay for human Forkhead box A2 (FOXA2) (AID 2282942). The note with it: HepG2 cis-reporter transcription factor activity, 24 h; actives raise or lower the signal. The essentials:
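In transiently transfected human HepG2 cells, promoter-driven reporter mRNA levels after 24 h chemical exposure are determined via RT-PCR with capillary electrophoresis. DMSO serves as baseline for bidirectional fitting.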

The nature of assay [7]: ATG_FoxO_CIS: Attagene CIS-FACTORIAL HepG2 Assay for human Forkhead box O (FoxO) (AID 2282943). The settings on record: HepG2 Attagene cis-reporter, FoxO element, mRNA; actives raise or lower the signal. In a few lines:
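Read-out: fluorescence of 6-FAM-labelled reporter cDNA fragments resolved by capillary electrophoresis. Transiently transfected HepG2 cells were dosed for 24 h; activity fitted in both directions relative to DMSO controls.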

The nature of assay [8]: ATG_GATA_CIS: Attagene CIS-FACTORIAL HepG2 Assay for human GATA Binding Protein (AID 2282944). The settings on record: HepG2 GATA cis-element reporter, Attagene multiplex mRNA; actives raise or lower the signal. In a few lines: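 Cells: HepG2, transiently transfected with cis-regulated reporter transcription units. Exposure: 24 h. Detection: RT-PCR plus capillary electrophoresis of FAM-labeled fragments. Analysis: bidirectional, DMSO as baseline.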

The nature of assay [9]: ATG_GLI_CIS: Attagene CIS-FACTORIAL HepG2 Assay for human Zinc Finger Protein GLI1 (AID 2282945). The note with it: HepG2, Attagene cis-factorial reporter mRNA, GLI element; actives raise or lower the signal. The essentials:
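Transiently transfected HepG2 cells report endogenous transcription factor activity via cis-element-driven reporter units. After 24 h compound exposure, reporter mRNA was measured by RT-PCR with capillary electrophoresis; bidirectional fitting against DMSO baseline.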

Assay [10] concerns the target Bile acid receptor (Homo sapiens) (UniProt Q96RI1). Briefly: ATG_IR1_CIS: Attagene CIS-FACTORIAL HepG2 Assay for human Nuclear Receptor Subfamily 1 Group H Member 4 (NR1H4), IR1 submotif (AID 2282946). The settings on record: IR1 reporter transcription, actives raise or lower the signal. In a few lines: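 Fluorescence of capillary-separated, HpaI-digested RT-PCR reporter products gave IR1-element mRNA induction in HepG2 cells 24 h after dosing. Endogenous transcription factors drove the cis-regulated reporters; activity was fitted bidirectionally against DMSO.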

A short description of assay [11]: ATG_GRE_CIS: Attagene CIS-FACTORIAL HepG2 Assay for human Glucocorticoid Response Elements (GRE) (AID 2282947). The settings on record: HepG2 GRE cis-reporter, Attagene multiplex mRNA; actives raise or lower the signal. In a few lines:
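Fluorescence intensity of reporter-specific cDNA fragments, separated by capillary electrophoresis, provides the signal. Constructs carry cis-regulating promoters in transiently transfected HepG2 liver cells; 24 h incubation; fitting is bidirectional against DMSO.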

The nature of assay [12]: ATG_ISRE_CIS: Attagene CIS-FACTORIAL HepG2 Assay for human Interferon Regulatory Factor 1 (IRF1) binding to an Interferon-Stimulated Response Element (ISRE) (AID 2282948). The settings on record: HepG2 ISRE cis-reporter (Attagene), mRNA transcription readout; actives raise or lower the signal. The essentials:
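Signal reflects induction or loss of ISRE-linked reporter mRNA in transiently transfected HepG2 cells after a 24 h treatment, detected by fluorescent RT-PCR fragments on capillary electrophoresis and normalised to DMSO.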

A short description of assay [13]: ATG_M_32_CIS: Attagene CIS-FACTORIAL HepG2 Assay for M32 Transcription Factor (Internal Marker) (AID 2282949).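 Further: background control marker of the multiplexed CIS panel rather than a real target.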 The settings on record: HepG2 Attagene cis-factorial M32 reporter, mRNA; actives raise or lower the signal. In a few lines: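 HepG2 transfectants (cis-regulated reporter transcription units) dosed 24 h. Reporter mRNA by RT-PCR plus CE, analysed as gain or loss relative to DMSO.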

Assay [14] is described as follows: ATG_M_06_CIS: Attagene CIS-FACTORIAL HepG2 Assay for M06 Transcription Factor (Internal Marker) (AID 2282950). The settings on record: HepG2 Attagene CIS-FACTORIAL M06 internal marker reporter; actives raise or lower the signal. The essentials: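 Measured 24 h post-dosing in transiently transfected HepG2 cells, this internal-marker endpoint reports reporter mRNA via RT-PCR with fluorescent primer extension and capillary electrophoresis. DMSO served as negative control and baseline for bidirectional fitting.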

The target of assay [15] is Hypoxia-inducible factor 1-alpha (Homo sapiens) (UniProt Q16665). In words: ATG_HIF1a_CIS: Attagene CIS-FACTORIAL HepG2 Assay for human Hypoxia Inducible Factor 1 (HIF1A) (AID 2282951). The settings on record: HepG2 Attagene cis-factorial HIF1a reporter transcription; actives raise or lower the signal. In a few lines:
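In this multiplexed cell assay, HepG2 cells bearing transfected cis reporters are dosed for 24 h and reporter mRNA is read by RT-PCR plus capillary electrophoresis; signal increases and decreases are both scored against DMSO.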

For assay [16], the target named is Hepatocyte nuclear factor 6 (Homo sapiens) (UniProt Q9UBC0). In words: ATG_HNF6_CIS: Attagene CIS-FACTORIAL HepG2 Assay for human Hepatocyte Nuclear Factor 6 (HNF6) (AID 2282952). The settings on record: HepG2 Attagene cis-factorial HNF6 reporter transcription; actives raise or lower the signal. In a few lines:
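Endogenous factor activity read in transiently transfected HepG2 via promoter-regulated reporter transcripts. RNA harvested 24 h post-dosing, reverse-transcribed, PCR-amplified, FAM-labelled, HpaI-digested and resolved by capillary electrophoresis; fitted in both directions against DMSO.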

The target in assay [17] is Heat shock factor protein 1 (Homo sapiens) (UniProt Q00613). Briefly: ATG_HSE_CIS: Attagene CIS-FACTORIAL HepG2 Assay for human Heat Shock Transcription Factor 1 (HSE) (AID 2282953). The settings on record: HepG2 HSE cis-reporter, Attagene RNA transcription; actives raise or lower the signal. In a few lines:
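Reporter mRNA induction in HepG2 is measured 24 h after dosing, using transiently transfected multiplexed cis-regulated reporter units. Signal comes from capillary electrophoresis of labelled RT-PCR products, with DMSO as negative control.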

A short description of assay [18]: ATG_MRE_CIS: Attagene CIS-FACTORIAL HepG2 Assay for human Metal Responsive Element (MRE) (AID 2282954). The note with it: HepG2 MRE cis-reporter transcription, Attagene multiplex; actives raise or lower the signal. The essentials: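 Measured here is mRNA induction from an MRE cis-element reporter in HepG2 after 24 h, quantified by fluorescence of labelled RT-PCR products on capillary electrophoresis; gain- and loss-of-signal fits use DMSO as baseline.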

Assay [19] is described as follows: ATG_PBREM_CIS: Attagene CIS-FACTORIAL HepG2 Assay for human Phenobarbital-responsive Enhancer Module (PBREM) (AID 2282955). The note with it: HepG2 PBREM cis-reporter, Attagene multiplexed transcription; actives raise or lower the signal. In a few lines:
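After a 24 h incubation with test chemical, transfected HepG2 cells yield total RNA; reporter-specific RT-PCR products are fluorescently labelled, HpaI-digested and resolved by capillary electrophoresis against ROX size standards.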

Assay [20] can be described thus: ATG_ERE_CIS: Attagene CIS-FACTORIAL HepG2 Assay for Estrogen Response Element (ERE) (AID 2282940). The note with it: HepG2 ERE cis-reporter, Attagene RNA transcript; actives raise or lower the signal. In a few lines: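 After a 24 h chemical treatment, RNA from reporter-transfected HepG2 cells is reverse-transcribed, PCR-amplified and fluorescently labelled. Fragments separated by capillary electrophoresis give reporter signal; DMSO serves as negative control.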

Active and inactive are the calls of the source. How the source made its calls: active means hit-call score of the fitted dose curve at least 0.9, where 1 is the maximum; inactive means score below 0.9.

Chain of Heat shock factor protein 1 (Homo sapiens) (Q00613 whole entry, looked up): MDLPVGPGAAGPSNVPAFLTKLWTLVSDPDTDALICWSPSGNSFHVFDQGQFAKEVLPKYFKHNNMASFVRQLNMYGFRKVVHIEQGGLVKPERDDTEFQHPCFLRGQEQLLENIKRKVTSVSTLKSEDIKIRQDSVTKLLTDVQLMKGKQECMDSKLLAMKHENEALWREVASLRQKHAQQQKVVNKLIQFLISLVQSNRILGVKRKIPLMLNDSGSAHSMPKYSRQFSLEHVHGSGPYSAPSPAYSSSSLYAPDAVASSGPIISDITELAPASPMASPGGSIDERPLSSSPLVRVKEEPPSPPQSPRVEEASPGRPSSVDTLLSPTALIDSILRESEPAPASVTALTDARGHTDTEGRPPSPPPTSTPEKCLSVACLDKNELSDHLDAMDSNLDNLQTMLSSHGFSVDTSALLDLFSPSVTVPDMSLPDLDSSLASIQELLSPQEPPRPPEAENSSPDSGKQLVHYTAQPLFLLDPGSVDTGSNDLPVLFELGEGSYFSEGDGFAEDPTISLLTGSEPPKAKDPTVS
Chain of Hepatocyte nuclear factor 6 (Homo sapiens) (Q9UBC0 whole entry, looked up): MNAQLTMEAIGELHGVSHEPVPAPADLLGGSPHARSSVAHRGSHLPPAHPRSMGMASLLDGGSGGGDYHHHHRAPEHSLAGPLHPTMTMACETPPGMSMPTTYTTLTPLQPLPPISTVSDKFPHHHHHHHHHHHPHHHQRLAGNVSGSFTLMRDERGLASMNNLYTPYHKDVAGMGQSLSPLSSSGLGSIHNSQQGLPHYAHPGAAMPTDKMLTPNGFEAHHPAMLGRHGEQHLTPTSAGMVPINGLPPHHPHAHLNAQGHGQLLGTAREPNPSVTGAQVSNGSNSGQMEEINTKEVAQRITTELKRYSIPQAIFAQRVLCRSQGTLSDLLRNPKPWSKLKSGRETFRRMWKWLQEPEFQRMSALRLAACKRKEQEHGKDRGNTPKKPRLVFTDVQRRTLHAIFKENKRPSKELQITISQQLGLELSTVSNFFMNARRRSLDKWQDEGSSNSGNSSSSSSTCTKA
Chain of Hypoxia-inducible factor 1-alpha (Homo sapiens) (Q16665 whole entry, looked up): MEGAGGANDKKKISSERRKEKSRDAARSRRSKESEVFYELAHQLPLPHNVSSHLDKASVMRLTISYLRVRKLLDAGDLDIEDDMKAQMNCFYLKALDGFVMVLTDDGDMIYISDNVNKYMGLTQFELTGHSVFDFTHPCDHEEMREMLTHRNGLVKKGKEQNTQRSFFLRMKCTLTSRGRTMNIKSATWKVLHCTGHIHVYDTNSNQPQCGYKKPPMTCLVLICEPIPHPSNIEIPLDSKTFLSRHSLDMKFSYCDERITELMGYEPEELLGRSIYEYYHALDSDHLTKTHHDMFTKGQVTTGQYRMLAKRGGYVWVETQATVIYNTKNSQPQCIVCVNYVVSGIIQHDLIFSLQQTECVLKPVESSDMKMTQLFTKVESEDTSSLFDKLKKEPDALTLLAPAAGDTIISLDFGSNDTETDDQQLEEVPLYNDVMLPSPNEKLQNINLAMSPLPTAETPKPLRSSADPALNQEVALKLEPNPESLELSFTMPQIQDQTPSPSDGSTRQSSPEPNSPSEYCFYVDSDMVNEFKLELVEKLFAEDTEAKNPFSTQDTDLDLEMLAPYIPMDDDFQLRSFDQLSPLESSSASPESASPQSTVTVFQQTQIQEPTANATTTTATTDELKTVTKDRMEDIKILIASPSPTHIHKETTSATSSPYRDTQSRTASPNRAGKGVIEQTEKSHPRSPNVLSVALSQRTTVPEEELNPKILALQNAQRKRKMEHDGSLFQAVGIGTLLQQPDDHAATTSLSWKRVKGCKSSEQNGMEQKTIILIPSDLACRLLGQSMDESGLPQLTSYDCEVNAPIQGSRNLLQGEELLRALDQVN
Chain of Bile acid receptor (Homo sapiens) (Q96RI1 whole entry, looked up): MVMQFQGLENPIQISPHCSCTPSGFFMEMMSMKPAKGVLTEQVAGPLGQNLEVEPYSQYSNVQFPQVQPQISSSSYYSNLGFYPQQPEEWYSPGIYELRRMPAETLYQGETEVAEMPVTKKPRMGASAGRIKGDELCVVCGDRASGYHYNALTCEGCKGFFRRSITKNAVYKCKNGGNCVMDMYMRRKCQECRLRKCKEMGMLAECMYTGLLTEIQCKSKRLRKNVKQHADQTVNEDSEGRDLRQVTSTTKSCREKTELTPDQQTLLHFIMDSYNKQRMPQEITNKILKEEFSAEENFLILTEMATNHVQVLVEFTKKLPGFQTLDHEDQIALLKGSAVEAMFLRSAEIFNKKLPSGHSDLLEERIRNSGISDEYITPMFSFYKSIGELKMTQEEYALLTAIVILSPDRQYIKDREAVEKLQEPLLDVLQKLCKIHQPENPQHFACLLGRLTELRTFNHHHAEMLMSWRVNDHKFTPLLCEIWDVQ
Chain of Hepatocyte nuclear factor 3-beta (Homo sapiens) (Q9Y261 whole entry, looked up): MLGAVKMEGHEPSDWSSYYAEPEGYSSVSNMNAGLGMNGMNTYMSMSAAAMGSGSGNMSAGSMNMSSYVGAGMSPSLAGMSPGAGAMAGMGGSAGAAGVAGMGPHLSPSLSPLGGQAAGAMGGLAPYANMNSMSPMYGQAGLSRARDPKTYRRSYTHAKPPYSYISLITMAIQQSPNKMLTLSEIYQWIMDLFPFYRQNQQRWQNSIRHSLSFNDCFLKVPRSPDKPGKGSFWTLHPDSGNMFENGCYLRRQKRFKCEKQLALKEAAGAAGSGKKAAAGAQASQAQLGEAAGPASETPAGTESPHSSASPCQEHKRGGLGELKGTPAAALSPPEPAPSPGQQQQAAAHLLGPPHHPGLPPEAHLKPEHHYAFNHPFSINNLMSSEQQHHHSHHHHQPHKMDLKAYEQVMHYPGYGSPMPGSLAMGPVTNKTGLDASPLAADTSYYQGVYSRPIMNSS

Turning to `Cc1cccc(C)c1C`, the outcome in assay [1], in [2], in assay [3], in assay [4], in assay [5] and in assay [6] was inactive. Moreover, the compound was called inactive in assay [7], in assay [8], in [9], in [10], in assay [11] and in assay [12]. Besides, the compound was classed as inactive in [13], in assay [14], in assay [15], in [16], in assay [17] and in assay [18]. Also, the outcome in [19] was inactive.
In the case of `O=C1CCc2ccccc2O1`, the result in [1], in [2], in assay [3], in assay [4], in assay [20] and in assay [5] was inactive. Further, the result in [6], in assay [7], in [12], in assay [14], in assay [15] and in [16] was inactive. Moreover, the outcome in [17] and in [18] was inactive.
On to `CC(C)(C)c1n[nH]c(=S)n(N)c1=O`, for which the outcome in [1], in [2], in [3], in assay [4], in [20] and in assay [6] was inactive. For the same compound, the outcome in assay [7], in [9], in assay [11], in assay [12], in assay [14] and in assay [15] was inactive. Also, the call in assay [16], in assay [17], in assay [18] and in assay [19] was inactive.
Take `CC1CCC2CC1C2(C)C` (stereo unspecified): the outcome in [1], in assay [2], in assay [3], in assay [4], in [5] and in [6] was inactive. For the same compound, the compound was classed as inactive in assay [7], in [8], in [9], in [10], in assay [11] and in assay [12]. In addition, the call in [13], in assay [14], in assay [16], in assay [17], in assay [18] and in [19] was inactive.
Turning to `CCCC(=O)c1cc(O)c(O)cc1O`, the outcome in assay [1], in assay [2], in assay [3], in [4], in [20] and in [6] was inactive. Also, the outcome in assay [7], in assay [8], in [9], in assay [10], in assay [11] and in [12] was inactive. Further, the compound was classed as inactive in assay [13], in assay [14], in assay [15], in assay [16], in [17] and in assay [18]. Besides, in assay [19], the outcome was inactive.
For the compound `C=C(C)C(=O)OCCOC(=O)CC(C)=O`, the outcome in assay [1], in assay [2], in assay [3], in [4], in assay [5] and in assay [6] was inactive. In addition, the call in assay [7], in [8], in assay [9], in assay [10], in assay [11] and in assay [12] was inactive. For the same compound, the call in assay [13], in assay [14], in assay [15], in assay [16], in assay [17] and in assay [18] was inactive.
Consider `C[C@H]1C[C@H]2[C@@H]3CCC4=CC(=O)C=C[C@]4(C)[C@@]3(F)[C@@H](O)C[C@]2(C)[C@@]1(O)C(=O)COP(=O)(O)O`, for which the outcome in assay [1], in [2], in assay [3], in [4], in assay [20] and in assay [6] was inactive. In addition, the result in [7], in [8], in [9], in assay [12], in assay [13] and in assay [14] was inactive. For the same compound, the compound was called inactive in assay [15], in assay [16], in assay [17] and in [18]. Also, in [11], the half-maximal activity concentration (AC50) is 82.3 nM (active).

For the origin of these results see PubChem BioAssay (EPA / NIEHS).
